In PubChem BioAssay (NCI) one finds growth data, which are given here for 40 compounds.

The panel holds about 83,000 compounds, 20% with a hit somewhere; the sample as a whole holds those more often.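 Note: values are percent growth. 100 is the growth of untreated cells, values between 100 and 0 indicate rising inhibition; between -100 and 0 indicates cell death.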 Values without a mark were called inactive. The source made the active and inactive calls. Rule for the calls: active = growth percent below 10; inactive = the rest.

The subject of the first assay is MDA-MB-231 breast. In words: NCI-60 one-dose screen, 48 h (100 = growth as untreated, 0 = no growth, -100 = all killed). As to conditions: 10 µM.
In the case of `CC(=O)C1N=NCC1c1ccccc1` (stereo unspecified), the growth is 97.9%.
Consider `O=C(CN(C1CCCCC1)C1CCCCC1)Nc1ccc(S(=O)(=O)c2ccc(NC(=O)CN(C3CCCCC3)C3CCCCC3)cc2)cc1`, for which the growth is -49.4% (active).
Same read-out and setting: as for `Cc1c[nH]c(=O)n(Cc2nnc(CCC(=O)c3nc4ccccc4[nH]3)o2)c1=O`, the figure is 26.1%; as for `O=C(CCn1cnc2c(cc(-c3ccccc3)n2-c2ccccc2)c1=O)Nc1ccc(F)cc1`, 68.7%.
`CN(C)CCOc1cccc(NC2=C(Cl)C(=O)C(Nc3cccc(OCCN(C)C)c3)=C(Cl)C2=O)c1`: the growth was -75.2% (active).
On the same count and under the same terms, to `CN1CCN(CCC(=O)Nc2cccc(-n3cc(-c4ccncc4)c(-c4ccc(Cl)c(O)c4)n3)c2)CC1` belongs -72% (active).
On the same count and under the same terms, as for `CC(=O)Nc1ccc(CC[C@H]2CCC/C=C/[C@@H]3C[C@H](O)C[C@H]3[C@H](O)/C=C/C(=O)O2)cc1`, the figure is -88.4% (active).
Turning to `CN(C)CCN(Cc1ccccc1)c1ccc2ccccc2n1`, the growth was 87.2%.
Regarding `C/C(=N\O)c1ccc(NC(=O)CSc2nnc(-c3ccccc3)n2-c2ccccc2)cc1`, the growth was 67.9%.
In the case of `CCC(CC)n1c(C)cc(=O)n1C(CC)CC`, the growth is 109%.
With `CC[C@@H](C(=O)[C@H](C)[C@H](O)[C@@H](C)[C@H]1O[C@H]([C@@H](CC)C(=O)O)CC[C@H]1C)C1O[C@]2(C=C[C@@H](O)[C@]3(CC[C@@](C)([C@H]4CC[C@](O)(CC)[C@H](C)O4)O3)O2)[C@H](C)C[C@@H]1C` (stereo partly specified), the growth was 17.3%.
For `O=C(O)c1cc([N+](=O)[O-])ccc1Oc1ccccc1`, the growth is 97.3%.
On to `O=[N+]([O-])c1cccc(/C=N/NC(=S)NC23CC4CC(CC(C4)C2)C3)c1`, for which the growth is 70.2%.
The same measure, in the same setting: to `COc1cc(C(=O)n2nc(-c3cc(OC)c(OC)c(OC)c3)nc2N)cc(OC)c1OC` belongs 108%; to `COc1ccc(-c2n[nH]nc2-c2cc(OC)c(OC)c(OC)c2)cc1`, 14.8%.
For `C=CCN(CC=C)C(=O)[C@H](CC)[C@@H]1CC[C@@H](C)[C@@H]([C@H](C)[C@@H](O)[C@@H](C)C(=O)[C@H](CC)C2O[C@]3(C=C[C@@H](O)[C@]4(CC[C@@](C)([C@H]5CC[C@](O)(CC)[C@H](C)O5)O4)O3)[C@H](C)C[C@@H]2C)O1` (stereo partly specified), the growth is -36.3% (active).
As to `O=C(Nc1cccc2c1CCCC2)c1cc2ccccc2cc1O`, the growth is 34.8%.
The same measure, in the same setting: to `O=C1/C=C/[C@@H](O)[C@@H]2C[C@@H](O)C[C@H]2/C=C/CCC[C@H](CCc2ccc(NC(=S)Nc3ccc4c(c3)C(=O)OC43c4ccc(O)cc4Oc4cc(O)ccc43)cc2)O1` belongs -88.7% (active); to `COc1cc(/C=C/c2cc(/C=C/c3ccc(O)c(OC)c3)nc(N)n2)ccc1O`, 3.39% (active).
Same read-out and setting: as for `CC(=O)Oc1cc(OC(C)=O)c2ccccc2c1OC(C)=O`, the figure is 67.7%; as for `CCOc1ccccc1/C=N\N=C\c1ccccc1O`, 78.7%.

The subject of the next assay is RXF 393 renal. The assay is described as above. The note with it: 10 µM.
On to `COc1ccc(/C=C2\CCCC3=C2NC(N)=NC3c2ccc(OC)cc2)cc1` (stereo unspecified), for which the growth was 99.3%.
In the case of `CN(C)CCCOc1cccc(NC2=C(Cl)C(=O)C(Nc3cccc(OCCCN(C)C)c3)=C(Cl)C2=O)c1`, the growth was -88.8% (active).
The same measure, in the same setting: as for `N#CC1=C(N)Oc2cc(N)ccc2C1c1cccnc1` (stereo unspecified), the figure is 108%; as for `COc1cc(/C=C/c2cc(/C=C/c3ccc(O)c(OC)c3)n(C(=O)Nc3ccc(C)cc3)n2)ccc1O`, -47.5% (active); as for `Cc1ccc(-n2nnnc2N)c(C)c1`, 143%.
Same read-out and setting: to `CCCCN(CCCC)C(=O)[C@H](CC)[C@@H]1CC[C@@H](C)[C@@H]([C@H](C)[C@@H](O)[C@@H](C)C(=O)[C@H](CC)C2O[C@]3(C=C[C@@H](O)[C@]4(CC[C@@](C)([C@H]5CC[C@](O)(CC)[C@H](C)O5)O4)O3)[C@H](C)C[C@@H]2C)O1` (stereo partly specified) belongs -3.81% (active).
The same measure, in the same setting: to `COc1ccc2c(c1)C(=O)/C(=C/c1ccc([N+](=O)[O-])o1)O2` belongs -78.3% (active); to `Cc1ccc(S(=O)(=O)N(C)CCCCCC(=O)O)cc1`, 103%.
As for `NC1=NC(c2ccc(Cl)cc2)C2=C(N1)/C(=C/c1ccc(Cl)cc1)CCC2` (stereo unspecified), the growth was 34.5%.
Take `S=C(NCc1ccccc1)NCc1ccccc1`: the growth was 101%.
`COc1cc2cc(Oc3ccc(NC(=O)c4ccccc4)cc3)c(C)nc2cc1OC`: the growth was 53.3%.
On the same count and under the same terms, as for `Cc1c(Cl)cccc1NC(=O)CN1CCOCC1`, the figure is 117%; as for `C=CCN(CC=C)C(=O)[C@H](CC)[C@@H]1CC[C@@H](C)[C@@H]([C@H](C)[C@@H](O)[C@@H](C)C(=O)[C@H](CC)C2O[C@]3(C=CC(=O)[C@]4(CC[C@@](C)([C@H]5CC[C@](O)(CC)[C@H](C)O5)O4)O3)[C@H](C)C[C@@H]2C)O1` (stereo partly specified), 21.4%; as for `CCN1CCN(CCC(=O)Nc2cccc(-n3cc(-c4ccncc4)c(-c4ccc(Cl)c(OC)c4)n3)c2)CC1`, -7.05% (active).
For the compound `Nc1ccn(Cc2nnc(CCC(=O)c3nc4ccccc4[nH]3)o2)c(=O)n1`, the growth was 98.5%.
On the same count and under the same terms, to `Cc1ccc2nc(Cl)c(-c3nc4ccccc4o3)cc2c1` belongs 102%.
The same measure, in the same setting: as for `C/C=C/CSC(C)(C)C(=O)NC`, the figure is 110%; as for `COc1cc2c(Nc3ccc(S(N)(=O)=O)cc3)ncnc2c(OC)c1OC`, 109%; as for `CC(=O)OC1C=CC(OC(C)=O)O1` (stereo unspecified), 112%.
As for `CC(=O)C1N=NCC1c1ccccc1` (stereo unspecified), the growth is 106%.
On to `O=C(CN(C1CCCCC1)C1CCCCC1)Nc1ccc(S(=O)(=O)c2ccc(NC(=O)CN(C3CCCCC3)C3CCCCC3)cc2)cc1`, for which the growth was -61.4% (active).
Regarding `Cc1c[nH]c(=O)n(Cc2nnc(CCC(=O)c3nc4ccccc4[nH]3)o2)c1=O`, the growth is -7.83% (active).
The same measure, in the same setting: to `O=C(CCn1cnc2c(cc(-c3ccccc3)n2-c2ccccc2)c1=O)Nc1ccc(F)cc1` belongs 1.78% (active).
The same measure, in the same setting: to `CN(C)CCOc1cccc(NC2=C(Cl)C(=O)C(Nc3cccc(OCCN(C)C)c3)=C(Cl)C2=O)c1` belongs -76.5% (active); to `CN1CCN(CCC(=O)Nc2cccc(-n3cc(-c4ccncc4)c(-c4ccc(Cl)c(O)c4)n3)c2)CC1`, 30%; to `CC(=O)Nc1ccc(CC[C@H]2CCC/C=C/[C@@H]3C[C@H](O)C[C@H]3[C@H](O)/C=C/C(=O)O2)cc1`, -32.1% (active).
Still for that read-out and setting: as for `CN(C)CCN(Cc1ccccc1)c1ccc2ccccc2n1`, the figure is 105%; as for `C/C(=N\O)c1ccc(NC(=O)CSc2nnc(-c3ccccc3)n2-c2ccccc2)cc1`, 99.9%; as for `CCC(CC)n1c(C)cc(=O)n1C(CC)CC`, 111%.
In the case of `CC[C@@H](C(=O)[C@H](C)[C@H](O)[C@@H](C)[C@H]1O[C@H]([C@@H](CC)C(=O)O)CC[C@H]1C)C1O[C@]2(C=C[C@@H](O)[C@]3(CC[C@@](C)([C@H]4CC[C@](O)(CC)[C@H](C)O4)O3)O2)[C@H](C)C[C@@H]1C` (stereo partly specified), the growth is -8.61% (active).
Same read-out and setting: to `O=C(O)c1cc([N+](=O)[O-])ccc1Oc1ccccc1` belongs 107%.
The same measure, in the same setting: to `O=[N+]([O-])c1cccc(/C=N/NC(=S)NC23CC4CC(CC(C4)C2)C3)c1` belongs 75.9%.
In the case of `COc1cc(C(=O)n2nc(-c3cc(OC)c(OC)c(OC)c3)nc2N)cc(OC)c1OC`, the growth was 114%.
On the same count and under the same terms, as for `COc1ccc(-c2n[nH]nc2-c2cc(OC)c(OC)c(OC)c2)cc1`, the figure is 33.3%; as for `C=CCN(CC=C)C(=O)[C@H](CC)[C@@H]1CC[C@@H](C)[C@@H]([C@H](C)[C@@H](O)[C@@H](C)C(=O)[C@H](CC)C2O[C@]3(C=C[C@@H](O)[C@]4(CC[C@@](C)([C@H]5CC[C@](O)(CC)[C@H](C)O5)O4)O3)[C@H](C)C[C@@H]2C)O1` (stereo partly specified), -1.56% (active); as for `O=C(Nc1cccc2c1CCCC2)c1cc2ccccc2cc1O`, 39.5%.
Still for that read-out and setting: as for `O=C1/C=C/[C@@H](O)[C@@H]2C[C@@H](O)C[C@H]2/C=C/CCC[C@H](CCc2ccc(NC(=S)Nc3ccc4c(c3)C(=O)OC43c4ccc(O)cc4Oc4cc(O)ccc43)cc2)O1`, the figure is -30.2% (active); as for `COc1cc(/C=C/c2cc(/C=C/c3ccc(O)c(OC)c3)nc(N)n2)ccc1O`, -63.9% (active).
Same read-out and setting: as for `CC(=O)Oc1cc(OC(C)=O)c2ccccc2c1OC(C)=O`, the figure is 93.1%; as for `CCOc1ccccc1/C=N\N=C\c1ccccc1O`, 121%.
